A number with no mark means an inactive call. Inconclusive results are not listed. Calls of active or inactive are those of the source. Calls come from the whole dose curve; as a rule, active = well fitted curve in the direction sought with a large enough effect; inconclusive = small, poorly fitted or top-dose-only effect, or another doubt; inactive = no such curve, though single readings can be large; an effect the other way counts as inactive or inconclusive.

Assay [1] deals with Cytochrome P450 3A4 (Homo sapiens) (UniProt P08684). Description: qHTS Assay for Inhibitors and Substrates of Cytochrome P450 3A4 (AID 884). Note: potency is the fitted concentration of half-maximal effect; nearly all actives have a fitted effect of over 50% in size. The gist of the method: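 20 nM human CYP3A4 with 25 uM Luciferin-PPXE (at KM) in 200 mM KPO4, preincubated 10 min with compound; NADPH regeneration started a 60 min RT reaction. Luciferin detected by luminescence, normalized to 57 uM ketoconazole as full inhibition.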

Assay [2] shares this target. The assay can be described thus: qHTS Assay for Activators of Cytochrome P450 3A4 (AID 885). Note: nearly all actives have a fitted effect of over 65% in size. The gist of the method: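 Quantitative HTS format: compounds preincubated with 20nM human CYP3A4 and Luciferin-PPXE substrate at KM, reaction started by NADPH regeneration, stopped after 60 min, luciferase luminescence read 20 min later.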
(In general: qHTS replaces the single test concentration by a dilution series.)

Sequence of Cytochrome P450 3A4 (Homo sapiens) (P08684 whole entry, looked up): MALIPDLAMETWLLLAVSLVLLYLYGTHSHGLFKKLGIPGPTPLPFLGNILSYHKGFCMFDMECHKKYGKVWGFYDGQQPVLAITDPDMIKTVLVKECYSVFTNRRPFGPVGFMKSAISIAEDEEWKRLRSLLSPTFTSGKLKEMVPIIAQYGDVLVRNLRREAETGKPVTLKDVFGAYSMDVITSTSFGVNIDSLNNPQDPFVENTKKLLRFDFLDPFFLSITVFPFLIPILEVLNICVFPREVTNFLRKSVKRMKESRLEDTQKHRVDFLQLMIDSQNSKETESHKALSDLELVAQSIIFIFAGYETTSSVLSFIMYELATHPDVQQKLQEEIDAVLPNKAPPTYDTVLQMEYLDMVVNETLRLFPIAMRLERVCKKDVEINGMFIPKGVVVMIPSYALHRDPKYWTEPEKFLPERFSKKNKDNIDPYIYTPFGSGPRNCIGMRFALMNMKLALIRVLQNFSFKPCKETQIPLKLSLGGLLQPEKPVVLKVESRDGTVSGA

For the compound `CCCCCCN(C(=O)CCCCCN1C(=O)NC(c2ccc(-c3ccccc3)cc2)C(C(=O)OCc2ccccc2)=C1C)C(C)C(=O)NCCCC` (configuration not stated), in assay [1], the Potency was 3.16 µM (active). Moreover, the Potency result in assay [2] is “inactive”.

Turning to `COCCNC(=O)[C@@]1(C)C=C[C@@H](Cc2ccccc2)N1C(=O)c1ccccc1`, the Potency in assay [1] is 7.94 µM (active). In addition, the Potency result in assay [2] is “inactive”.

Take `CC1(C)CC(=O)c2c(oc3cc4c(cc23)OCO4)C1`: the Potency in assay [1] was 3.98 µM (active). In addition, the Potency result in assay [2] is “inactive”.

On to `N#Cc1ccc(C23CC4(C2)[C@H](CN(Cc2cccnc2)[C@@H]4c2ccccc2)C3c2ccc(C(F)(F)F)cc2)cc1` (some centres not stated), for which, in assay [1], the Potency is 6.31 µM (active). Further, in assay [2], the Potency result was “inactive”.

`CCC1=C(OC(=O)N(CC)CC)N2C(=O)OC(=NCCc3c[nH]c4ccccc34)[C@]2(Cc2ccccc2)[C@H]2C1=CC[C@H]1C(=O)N(C)C(=O)[C@H]12`: the Potency in assay [1] is 1.26 µM (active). In addition, the Potency result in assay [2] is “inactive”.

Turning to `CN1C[C@@H]2C(c3ccc(Cl)nc3)C3(c4ccccc4)CC2(C3)[C@H]1c1ccccc1` (some centres not stated), in assay [1], the Potency was 12.6 µM (active). Moreover, in assay [2], the Potency entry is “inactive”.

As for `COC(=O)[C@@H]1C[C@@H]2CC[C@@H](O)C[C@@H]2N1Cc1ccccc1OS(=O)(=O)c1ccc(C)cc1`, the Potency in assay [1] is 2.51 µM (active). The Potency result in assay [2] was “inactive”.

As to `COC(=O)c1ccc(C(/C=C/[C@@H](C)C(=O)NCc2cc(C)n(C)n2)NC(=O)OCc2ccccc2)cc1` (some centres not stated), the Potency in assay [1] was 2 µM (active). Moreover, the Potency result in assay [2] is “inactive”.

For the compound `COC(=O)c1cccc(C23CC4(C2)[C@H](CN(CC2CCCCC2)[C@@H]4c2ccccc2)C3c2ccc(Cl)nc2)c1` (some centres not stated), the Potency in assay [1] was 15.8 µM (active). Further, in assay [2], the Potency result was “inactive”.

As for `CO[C@H]1COC(=O)[C@H](C)NC(=O)C/C=C\[C@@H](C)[C@@H](NS(=O)(=O)c2ccc(C)cc2)COC(=O)[C@H](OCc2ccccc2)/C=C\[C@@H]1C`, the Potency in assay [1] is 3.16 µM (active). For the same compound, the activity change, positive = activation in assay [2] was -79.4% [at 11.4 µM].

For the compound `CO[C@H]1COC(=O)[C@H](C)NC(=O)C/C=C\[C@@H](C)[C@@H](NS(=O)(=O)c2ccc(C)cc2)COC(=O)C/C=C\[C@@H]1C`, the Potency in assay [1] is 3.98 µM (active). Further, the activity change, positive = activation in assay [2] was -80.3% [at 11.4 µM].

Turning to `C[C@H]1C2=C3C(C[C@H]4C(=O)N(c5ccccc5)C(=O)[C@H]4[C@H]3[C@@]3(Cc4ccccc4)C(=NCCc4c[nH]c5ccccc45)OC(=O)N3C2=O)[C@H]2C(=O)N(c3ccccc3)C(=O)[C@H]21` (some centres not stated), in assay [1], the Potency was 2.51 µM (active). In addition, in assay [2], the Potency entry was “inactive”.

For the compound `Cn1c(=O)c(C(=O)COC(=O)c2cc(C(F)(F)F)nc3c(C(F)(F)F)cccc23)c(N)n(CC2CC2)c1=O`, the Potency in assay [1] is 3.98 µM (active). Besides, the Potency result in assay [2] is “inactive”.

On to `COc1cccc([C@@H]2Oc3ccc(OC)cc3C(=O)[C@H]2O)c1`, for which the Potency in assay [1] was 3.98 µM (active). Also, the activity change, positive = activation in assay [2] was -83.3% [at 11.4 µM].

With `C#CCCCO/N=C1/C[C@@H](O)[C@@H](O)[C@@H]2[C@@H]3C(=O)N([C@@H](C)c4ccccc4)C(=O)[C@H]3CC[C@H]12`, the Potency in assay [1] was 3.98 µM (active). Besides, in assay [2], the activity change, positive = activation was -89.1% [at 11.4 µM].

Turning to `CCC1=C(OC(=O)N(CC)CC)N2C(=O)OC(=NCC(=O)OC)[C@]2(Cc2ccccc2)[C@H]2C1=CC[C@H]1C(=O)N(C)C(=O)[C@H]12`, the Potency in assay [1] is 10 µM (active). The Potency result in assay [2] was “inactive”.

On to `FC(F)(F)c1ccc(C2[C@H]3CN(CC4CCCCC4)[C@H](c4ccccc4)C34CC2(c2cccnc2)C4)cc1` (some centres not stated), for which the Potency in assay [1] was 15.8 µM (active). Also, in assay [2], the Potency entry is “inactive”.

Consider `COC(=O)[C@H]1C[C@H]2CC[C@H](O)C[C@H]2N1Cc1c(F)cccc1Cl`, for which the Potency in assay [1] was 12.6 µM (active). Also, the Potency result in assay [2] was “inactive”.

In the case of `CCCNC(=O)OC[C@H]1O[C@@H](CCO/N=C2/[C@H]3O[C@@H]3[C@@H](O)[C@H]3[C@H]2CCn2c(=O)n(-c4ccccc4)c(=O)n23)C=C[C@@H]1Oc1ccc(OC)cc1`, the Potency in assay [1] is 3.16 µM (active). Besides, in assay [2], the activity change, positive = activation is -85.3% [at 11.4 µM].

Consider `CCCCCCNC(=O)Nc1ccc(S(=O)(=O)Nc2ccc(CCNC[C@H](O)COc3ccc(O)cc3)cc2)cc1`, for which the Potency in assay [1] was 7.94 µM (active). The Potency result in assay [2] was “inactive”.

Regarding `COC(=O)c1ccc(C23CC4(C2)[C@H](CN(Cc2cccnc2)[C@@H]4c2ccccc2)C3c2ccccc2)cc1` (some centres not stated), the Potency in assay [1] was 3.98 µM (active). The Potency entry in assay [2] is “inactive”.

Turning to `CCOC(=O)N/N=C1/C[C@@H](O)[C@@H](O)[C@@H]2[C@@H]3C(=O)N(Cc4ccc5c(c4)OCO5)C(=O)[C@H]3CC[C@@H]12`, in assay [1], the Potency is 3.98 µM (active). For the same compound, the activity change, positive = activation in assay [2] is -82.5% [at 11.4 µM].

For `CN1C[C@@H]2C(c3ccc(C(F)(F)F)cc3)C3(c4cccnc4)CC2(C3)[C@H]1c1ccccc1` (some centres not stated), the Potency in assay [1] is 7.94 µM (active). Further, the Potency entry in assay [2] was “inactive”.

As to `FC(F)(F)c1ccc(CN2C[C@@H]3C(c4ccccc4)C4(c5cccnc5)CC3(C4)[C@H]2c2ccccc2)cc1` (some centres not stated), the Potency in assay [1] was 15.8 µM (active). The Potency entry in assay [2] is “inactive”.

`Clc1ccc(C2[C@H]3CN(Cc4cccnc4)[C@H](c4ccccc4)C34CC2(c2cccnc2)C4)cn1` (some centres not stated): in assay [1], the Potency was 2.51 µM (active). Further, the Potency entry in assay [2] was “inactive”.

In the case of `Cn1c(=O)c(C(=O)COC(=O)c2cc(-c3ccco3)nc3ccccc23)c(N)n(Cc2ccccc2)c1=O`, the Potency in assay [1] is 12.6 µM (active). Further, the Potency result in assay [2] was “inactive”.

These data come from PubChem BioAssay (NCATS).
